Assay results published in a collection of fitness landscapes (doi:10.1126/science.1257360).
The full ranking holds about 140,000 sequences; the median of “enrichment ratio after two sorts for PhoP signalling” is about 0, and the highest 2% start at about 11. For the sample, the highest values were picked, then their nearest neighbours and some sequences at random.

B1: PhoQ; a variant is named by its letters at X, in order, P23837 (parent)
chain: MKKLLRLFFPLSLRVRFLLATAAVVLVLSLAYGMVALIGYSVSFDKTTFRLLRGESNLFYTLAKWENNKLHVELPENIDKQSPTMTLIYDENGQLLWAQRDVPWLMKMIQPDWLKSNGFHEIEADVNDTSLLLSGDHSIQQQLQEVREDDDDAEMTHSVAVNVYPATSRMPKLTIVVVDTIPVELKSSYMVWSWFIYVLSANLLLVIPLLWVAAWWSLRPIEALAKEVRELEEHNRELLNPATTRELTSLVRNLNRLLKSERERYDKYRTTLTDLTHSLKTPLXXLQXXLRSLRSEKMSVSDAEPVMLEQISRISQQIGYYLHRASMRGGTLLSRELHPVAPLLDNLTSALNKVYQRKGVNISLDISPEISFVGEQNDFVEVMGNVLDNACKYCLEFVEISARQTDEHLYIVVEDDGPGIPLSKREVIFDRGQRVDTLRPGQGVGLAVAREITEQYEGKIVAGESMLGGARMEVIFGRQHSAPKDE

Variants of: B1
Test: enrichment ratio after two sorts for PhoP signalling (ratio (wild type AVST 3.29)); higher = more functional
Settings: with PhoP (E. coli)

Variant	enrichment ratio
DEAP	≤ 0.25
LAGN	≤ 0.25
GGLE	≤ 0.25
MLEW	≤ 0.25
NEHY	≤ 0.25
TEHY	11.4
NEHS	≤ 0.25
YYHL	≤ 0.25
NEHL	≤ 0.25
TEHF	3.55
TEHL	12.5
TEHS	18.1
YYHY	≤ 0.25
TEHI	14.2
YYHS	≤ 0.25
TEHP	≤ 0.25
PQEA	≤ 0.25
YVFQ	≤ 0.25
IQHV	≤ 0.25
PPCA	≤ 0.25
ETDW	≤ 0.25
TNRM	≤ 0.25
MNTC	≤ 0.25
MNTM	18.9
TNCL	0.276
MNTI	13.1

Variant	enrichment ratio
MNWM	4.81
MNTS	≤ 0.25
MLTM	4.75
TNTM	31.2
KHVC	≤ 0.25
QGRV	≤ 0.25
HNCH	≤ 0.25
VGDV	≤ 0.25
NEGH	≤ 0.25
SGIE	≤ 0.25
SGGK	≤ 0.25
SGSQ	12.9
SGKA	≤ 0.25
SGIQ	11.9
SGDS	≤ 0.25
TGMQ	≤ 0.25
SGHP	≤ 0.25
SRIQ	≤ 0.25
SGGQ	14.9
SGGA	8.12
SGMQ	15.4
AGYL	4.28
QKLN	≤ 0.25
QYFC	≤ 0.25
SGFQ	2.13
EDPV	≤ 0.25

Variant	enrichment ratio
PQAT	≤ 0.25
VRML	≤ 0.25
TEML	28.6
TKML	19.2
MAML	25.7
FAML	6.33
NRML	≤ 0.25
PTML	≤ 0.25
VKML	≤ 0.25
HKML	≤ 0.25
MAKL	≤ 0.25
MKML	≤ 0.25
MEML	12
SWHC	≤ 0.25
WHRD	≤ 0.25
PISS	≤ 0.25
LFSF	≤ 0.25
RFYN	≤ 0.25
DIQW	≤ 0.25
IIYH	≤ 0.25
MMML	≤ 0.25
MCML	17.5
MIML	14
MTML	4.85
MIWL	3.25
MIRL	≤ 0.25

Variant	enrichment ratio
KEPP	≤ 0.25
HSFC	≤ 0.25
TLKM	≤ 0.25
CNFF	≤ 0.25
QNDV	≤ 0.25
MGTA	≤ 0.25
HFMM	≤ 0.25
MGAM	14.1
MGCK	3.89
MGTI	12.5
MGDH	≤ 0.25
MGTS	≤ 0.25
MGMM	37.6
MFMM	≤ 0.25
MGTM	13.6
MGTC	0.695
MGTH	≤ 0.25
HMRE	≤ 0.25
WQTY	≤ 0.25
YKIG	≤ 0.25
VGNS	≤ 0.25
HWDL	≤ 0.25
SSRL	≤ 0.25
YEQT	≤ 0.25
LCHM	≤ 0.25
MVGN	10.6

Variant	enrichment ratio
IKTK	≤ 0.25
MGDM	≤ 0.25
MGWM	21
MGGM	9.49
SITF	11.8
SLTF	12.2
LNTF	≤ 0.25
WLTF	≤ 0.25
KYTF	≤ 0.25
KATF	≤ 0.25
SNTF	12.1
SATF	11.2
NATF	≤ 0.25
SSTF	7.3
LLTF	≤ 0.25
SRTF	≤ 0.25
LNWL	≤ 0.25
ERPG	≤ 0.25
NYCA	≤ 0.25
IDCL	≤ 0.25
VING	≤ 0.25
WSTV	≤ 0.25
DWQL	≤ 0.25
TVQL	16.7
NMQL	≤ 0.25
MMQL	≤ 0.25

Variant	enrichment ratio
TMQL	12.8
HAQL	≤ 0.25
KSQL	≤ 0.25
SPQL	≤ 0.25
TQQL	11.6
NVQL	≤ 0.25
LAQL	≤ 0.25
TSQL	14
NGLW	≤ 0.25
YAWN	≤ 0.25
QRCA	≤ 0.25
FANK	≤ 0.25
PWMR	≤ 0.25
YMPP	≤ 0.25
PLMP	≤ 0.25
FLRE	≤ 0.25
MFVW	≤ 0.25
LQNW	≤ 0.25
YAQL	≤ 0.25
TNQL	12.7
LNQL	≤ 0.25
KLQL	≤ 0.25
TLQL	13
